PfHsp90 set2: reduces growth (ATP signal) of yeast expressing P. falciparum Hsp90; S. cerevisiae expressing PfHsp90, BacTiter-Glo ATP, 48 h; yeast lacking PDR1 and PDR3 efflux regulators; 0.32% of 310,000 active; inhibition, % at 9.4 µM;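 active = every replicate shows inhibition above about 80%, whatever the replicate mean, limit read from the data; inconclusive = mean inhibition reaches the set limit but some replicate falls short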;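 note: 0% = DMSO neutral controls and 100% = 20 µM radicicol positive controls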
V-ATPase pHluor: alters yeast V-ATPase proton transport. 0.37% of 350,000 active. S. cerevisiae, pHLuorin cytosolic pH fluorescence. response, % at 10 µM; in the data active = response mostly above about 7.3%, no sharp cut-off; inactive = mostly below about 5.4%; note: actives read high
TIM10 inh: TIM10 yeast growth inhibition; S. cerevisiae TIM10 strain growth, BacTiter-Glo luminescence, 24 h; inhibition, % at 10 µM; 1.4% of 330,000 active; AID 463195;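 active = inhibition of 40% or more at the single tested concentration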;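 note: wild-type TIM10 isogenic control strain grown at permissive 25 °C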
SKKanGAS inh: SKKanGAS growth inhibition. 1.3% of 300,000 active. inhibition, % at 7.5 µM. S. pyogenes SKKanGAS, kanamycin growth, BacTiter-Glo, 6 h;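 active = mean replicate score, as percent of positive control median, at least 50; inconclusive = mean below 50 but one replicate at or above 50; inactive = mean and every replicate below 50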;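 note: strain carries kanamycin resistance gene driven by streptokinase promoter and grows in 40 µg/ml kanamycin; loss of luminescence reflects streptokinase promoter inhibition or plain growth inhibition; 0% = median of DMSO wells and 100% = positive control at its reference dose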
tim10-1 inh: inhibits growth of tim10-1 mutant yeast. S. cerevisiae tim10-1 ts strain growth, BacTiter-Glo, 24 h. inhibition, % at 20 µM. 2.2% of 330,000 active. AID 463190;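 active = inhibition of at least 40%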;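 note: mutant grown at 25 °C; 0% = DMSO wells with yeast and 100% = wells holding no yeast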
tim23-1 inh: growth inhibitors of tim23-1 mutant yeast. S. cerevisiae tim23-1 growth, BacTiter-Glo luminescence, 24 h. 1.3% of 330,000 active. inhibition, % at 20 µM;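 active = growth inhibition of the mutant yeast at or above 50%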;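 note: temperature-sensitive mutant grown at 25 °C; plate controls were DMSO-treated mutant yeast for no effect and medium wells lacking yeast for full effect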
An asterisk follows results filed as active. A selection: hits, their analogues and other compounds. The true share with any hit is near 4.6%.

Nc1ccc(C#Cc2ccc3oc4ccccc4c(=O)c3c2)cc1 was read as PfHsp90 set2 15, V-ATPase pHluor -4, TIM10 inh 2, SKKanGAS inh 97*, tim10-1 inh 0 and tim23-1 inh -4.
O=C(OCc1ccccc1)c1ccc(NCc2cc(O)ccc2O)cc1 was read as PfHsp90 set2 108* and V-ATPase pHluor -3.
Screening O=C1NC(=S)S/C1=C/c1ccc(N2CCOCC2)o1 returned PfHsp90 set2 7, V-ATPase pHluor 2, TIM10 inh 7, SKKanGAS inh 26, tim10-1 inh -1 and tim23-1 inh -1.
`C/C(=N/NC(=O)CNC(=O)C(c1ccccc1)c1ccccc1)c1ccco1` gave PfHsp90 set2 6, V-ATPase pHluor -4, TIM10 inh 5, SKKanGAS inh 55*, tim10-1 inh -12 and tim23-1 inh -24.
`Cc1cccc(N2C(=O)C(O)=C(C(=O)c3cccs3)C2c2ccccc2)n1` (stereo not drawn) gave PfHsp90 set2 0, V-ATPase pHluor 7, TIM10 inh -3, SKKanGAS inh 5, tim10-1 inh -3 and tim23-1 inh -7.
Cc1[nH]oc(=O)c1N=Nc1c(Cl)cccc1Cl was read as PfHsp90 set2 106*, V-ATPase pHluor -1, TIM10 inh -17, SKKanGAS inh 0, tim10-1 inh -45 and tim23-1 inh -80.
For Oc1c(Cl)cc(Cl)c2cccnc12 the results were PfHsp90 set2 107*, V-ATPase pHluor -3 and SKKanGAS inh 87*.
COc1ccc2nc3oc(C(=O)Nc4ccc(OC)c(OC)c4)cc3cc2c1 was read as PfHsp90 set2 7, V-ATPase pHluor 5, TIM10 inh 0, SKKanGAS inh -3, tim10-1 inh 2 and tim23-1 inh -14.
For COc1cc(NC(=S)NN2CCN(C)CC2)cc(OC)c1 the results were PfHsp90 set2 -12, V-ATPase pHluor -1, TIM10 inh 5, SKKanGAS inh -4, tim10-1 inh 12 and tim23-1 inh 5.
Screening O=C(c1cc([N+](=O)[O-])[nH]n1)N1CCSCC1 returned PfHsp90 set2 7, V-ATPase pHluor -2, TIM10 inh -10, SKKanGAS inh -2, tim10-1 inh -8 and tim23-1 inh -7.
`O=C(OCc1ccc(F)cc1)c1cc2ccccc2cc1O` gave PfHsp90 set2 3, V-ATPase pHluor -1, TIM10 inh 2, SKKanGAS inh 24, tim10-1 inh 11 and tim23-1 inh 21.
For Cc1c(C)c(C)c(S(=O)(=O)N2CCSCC2)c(C)c1C the results were PfHsp90 set2 -6, V-ATPase pHluor 20*, TIM10 inh 2, SKKanGAS inh -4, tim10-1 inh 14 and tim23-1 inh -6.
Screening O=C(Cc1cccs1)NNC(=S)NC(=O)c1ccc(F)c(F)c1 returned PfHsp90 set2 -37, V-ATPase pHluor 3, TIM10 inh 14, SKKanGAS inh 29, tim10-1 inh 25 and tim23-1 inh -11.
`Cc1cc(-c2csc3nc[nH]c(=S)c23)cc(C)c1C` gave PfHsp90 set2 -32, V-ATPase pHluor -2, TIM10 inh 26, SKKanGAS inh 92*, tim10-1 inh 39 and tim23-1 inh 27.
For COc1ccc(C(=O)O/N=C(/c2cccs2)C(C)(C)C)cc1 the results were PfHsp90 set2 -20, V-ATPase pHluor 2, TIM10 inh -10, SKKanGAS inh -3, tim10-1 inh -5 and tim23-1 inh 11.
O=C(NCC(=O)N1CCCCCCC1)c1ccc(Cl)c(Cl)c1 was read as V-ATPase pHluor -3.
For COC(=O)c1nn(-c2ccccc2)c(=O)cc1Oc1ccccc1 the results were PfHsp90 set2 4, V-ATPase pHluor 3, TIM10 inh 12, SKKanGAS inh 0, tim10-1 inh 24 and tim23-1 inh 18.
Screening COc1ccccc1N=Nc1nc(-c2ccccc2)c(-c2ccccc2)[nH]1 returned PfHsp90 set2 5, V-ATPase pHluor 2 and SKKanGAS inh 67*.
Screening Cc1cc2[nH]c3c4ccccc4nc(C)c3c2cc1C returned PfHsp90 set2 24 and V-ATPase pHluor 0.
Screening O=C(Nc1nc(-c2ccccc2)cs1)c1ccccc1NS(=O)(=O)c1ccc(F)cc1 returned PfHsp90 set2 103*, V-ATPase pHluor -1, TIM10 inh -84, SKKanGAS inh 85*, tim10-1 inh -27 and tim23-1 inh 7.
`CCc1c(C)c(C#N)c2[nH]c3ccccc3n2c1=S` gave PfHsp90 set2 -13, V-ATPase pHluor -1, TIM10 inh 13, SKKanGAS inh 60*, tim10-1 inh 21 and tim23-1 inh 41.
COc1ccc(/C=C/C(=O)Nc2ccccc2)cc1S(=O)(=O)N1CCOCC1 was read as PfHsp90 set2 27, V-ATPase pHluor -1, TIM10 inh 16, SKKanGAS inh -7, tim10-1 inh -20 and tim23-1 inh 18.
Screening CC1CCN(C2=C(NS(=O)(=O)c3ccccc3)C(=O)c3ccccc3C2=O)CC1 returned PfHsp90 set2 -42, V-ATPase pHluor 2, TIM10 inh 2, SKKanGAS inh 23, tim10-1 inh 11 and tim23-1 inh 37.
Screening O=C(O)c1ccc(NC(=S)NC(=O)c2ccc(-c3ccc(Br)cc3)o2)cc1 returned V-ATPase pHluor 1 and SKKanGAS inh 55*.
For Cn1c2ccccc2c2cc(/C=N/NC(=O)c3cc(O)cc(O)c3)ccc21 the results were PfHsp90 set2 19, V-ATPase pHluor 0, TIM10 inh -2, SKKanGAS inh 18, tim10-1 inh 5 and tim23-1 inh 6.
Screening N#CCCN(C(=O)COC(=O)c1ccc(Cl)nc1)c1ccc2c(c1)OCCO2 returned V-ATPase pHluor 1.
`COc1ccc(C(=O)Oc2ccc(F)cc2C(=O)/C=C/c2ccc(OC)c(OC)c2)cc1` gave PfHsp90 set2 -4, V-ATPase pHluor -2, TIM10 inh 27, SKKanGAS inh 1, tim10-1 inh 24 and tim23-1 inh 39.
Screening CC[C@]1(C(=O)OC)[C@H]2C(=O)N(C)C(=O)[C@H]2[C@H]2CN=C(SCC3CC3)N21 returned PfHsp90 set2 30, V-ATPase pHluor 2, TIM10 inh -14, tim10-1 inh -7 and tim23-1 inh 30.

Compound activity: PubChem, several laboratories
